Data as given in the supplement of paper PMC6555819.

Tests used:
Assay in all cases: PBM binding z-score (relative to random genomic background probes); higher = stronger binding; sequences stand for … in GC…GCGATTGACAGCGTAGAATGAAGG
[1] = tested on: PPARg:RXRa DBDmut IVT, anti-RXR (DBD mutation: RXRa K156A/R161A, NR concentration 270 nM, RXRa partner concentration 90 nM)
In short: (§1)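 Custom Agilent 4×180K protein-binding microarrays carried double-stranded probes. Their 34-nt variable regions held direct-repeat seeds, single-nucleotide variants, half-site ablations and random human genomic background sequences. Arrays were incubated 1 h with ligand-free nuclear receptor dimers in PBS pH 7.4, 2% milk, 0.02% Triton X-100, 1 mM DTT, 0.2 mg/mL BSA and 0.4 mg/ml salmon testes DNA. Antibodies against each partner (one per run) detected binding, and scanned fluorescence was regression-normalized. Binding z-scores use random background probes as reference.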

[2] = tested on: PPARg:RXRa IVT, anti-PPARg (NR concentration 270 nM, RXRa partner concentration 90 nM)
In short: as §1

[3] = tested on: PPARg DBDmut:RXRa IVT, anti-PPARg (DBD mutation: PPARg1 K132A/R137A, NR concentration 270 nM, RXRa partner concentration 90 nM)
In short: as §1

[4] = tested on: PPARg DBDmut IVT, anti-PPARg (DBD mutation: PPARg1 K132A/R137A, NR concentration 270 nM)
In short: as §1

[5] = tested on: PPARg homodimer (NR concentration 180 nM)
In short: as §1

[6] = tested on: PXR:RXRa (NR concentration 270 nM, RXRa partner concentration 90 nM)
In short: as §1

[7] = tested on: PXR homodimer (NR concentration 270 nM)
In short: as §1

[8] = tested on: RARa:RXR (NR concentration 270 nM, RXRa partner concentration 90 nM)
In short: as §1

[9] = tested on: RARa homodimer (NR concentration 270 nM)
In short: as §1

[10] = tested on: RARb:RXRa (NR concentration 270 nM, RXRa partner concentration 90 nM)
In short: as §1

Sequence	PBM binding z-score [1]	PBM binding z-score [2]	PBM binding z-score [3]	PBM binding z-score [4]	PBM binding z-score [5]	PBM binding z-score [6]	PBM binding z-score [7]	PBM binding z-score [8]	PBM binding z-score [9]	PBM binding z-score [10]
CGTCCAAGGTCAAGGGTCAGTGAAGAGATGACGG	3.08	5.28	0.202	-0.0608	5	5.97	1.43	8.23	1.5	5.81
CTACCAAGGTGAACAAGGTCGTCGATTACTATTC	2.69	2.94	0.293	-0.426	1.09	2.61	0.761	2.65	0.41	2.27
TCATATAGGTAAACAGGTTAAAGTCCGTAAGTTA	4.76	4.3	1.02	1.02	1.31	1.29	0.911	1.79	1.77	0.998
CCTTACGGGACACTCCAGGTTATAGCATCGGAGT	0.616	0.708	-0.0587	-0.578	0.252	0.0254	0.23	0.561	-0.181	0.356
GGAACGAGGGCCTTCGAGTTGATAGCATGGCGAT	0.104	-0.566	-0.653	-1.28	-1.03	-0.313	-0.534	-0.659	-0.765	-0.306
TTACCAAGGTGAAGGTCGTTGATCCCTCTGTAGA	1.59	3.45	1.02	-0.236	0.792	1.48	0.114	1.76	-0.599	2.28
CCTAGCAGGCCAATCTGGGTCACTTAAGGCTTGA	4.27	5.04	0.275	-0.588	1.03	1.16	-0.589	1.62	-0.727	1.55
GCCAGTTGGTCAGTAAAAGGTCACACACCGGTCG	0.399	2.44	0.21	0.231	3.78	5.1	1.14	5.76	1.88	4.14
TCATATAGGTAATAGAGGTGAAAGTCGGCATCTA	4.53	4.06	1.5	0.929	0.919	1.12	0.895	1.92	1.02	1.27
CCTTACGGGGCACTGACAGGTTATAGCATTTGGA	1.49	0.641	-0.296	-0.753	0.227	-0.0592	-0.274	0.21	0.0601	1.03
TTTCCAAGGTGAGCTGAGGTCGTTGATCCAACTC	1.18	2.2	0.272	0.546	0.272	4.97	1.26	2.04	-0.538	2.1
GGAACGAGGGCAAGTTGATAGCAGAGTTTGATGG	3.78	2.54	-0.0364	-0.551	0.361	0.937	0.84	0.145	-0.166	2.63
CCTACTGCGCCAAGGTCATTGATCAGTCAAAGCA	0.265	0.978	-0.442	-0.653	2.68	3.85	2.48	3.83	1.07	3.51
CCGACTGGGGGAGAAAGGTTACCATACCATCCGG	1.08	2.68	1.16	2.68	1.76	2	0.501	2.74	0.727	1.68
ATCTCTAGGTAAAGATAGTTCAGTGAGTGCAAAT	2.29	1.9	0.931	0.67	0.928	3.93	11.4	0.596	0.987	0.924
AGTCAAAGTTCATCTAAGTAACGTAAGATATGCT	0.404	2.37	0.832	1.41	2.51	4.78	4.97	3.48	1.03	5.03
TAGCCTAGGTCATTCCGGGGCCAGTATAGAAAGC	1.04	2.62	-0.235	0.258	0.924	2.65	-0.216	3.02	-0.809	3.74
ATCTCTAGGTAACAAGTTAAGTGAAAGAGAGGAC	3.26	2.85	1.87	1.54	0.926	0.289	0.574	0.842	0.894	0.723
TCAGACAGGTGGAGGTAACTCAGGTACGCAGTCG	1.72	-0.0459	0.459	-0.319	0.082	0.506	0.154	0.233	0.265	0.399
TTACCAAGGTGAGCTGAGGTCGTTGCTCCAACTC	1.08	2.12	-0.398	-1.21	-0.419	4.75	0.304	1.6	-0.876	1.74
TCTTGTAGATCAGAAGGTTAAGAAAGCTGGCCAA	1.98	0.611	0.0732	-0.22	0.201	0.61	0.0531	0.924	0.498	1.07
CCTGCTAGGTCAACGGTCAGCTAAAGCAGCTCGC	4.82	4.76	0.645	-0.543	2.2	1.8	-0.372	2.89	0.262	4.45
CATACGGGGTCAGCTAGGCCAGAGTAGGGACGGC	2.55	4.45	1.49	1.86	2.4	4.79	0.529	5.51	0.858	4.84
TGAATCAGGTTATAAGATCAGGGAACGTTGCAAA	0.57	1.03	1.01	0.775	2.15e-05	-0.146	-0.197	-0.101	0.428	0.25
